According to PubChem BioAssay (NCATS):
“And” between values parts separate entries of the source, which are not always exact repeats. Identical values can stand only once. Inconclusive results are not listed. Where a call stands in place of a potency, no number is given. Unmarked numbers belong to inactive results. The source made the active and inactive calls. Calls follow the shape of the dose curve; as a rule, active = well fitted curve in the direction sought with a large enough effect; inconclusive = small, poorly fitted or top-dose-only effect, or another doubt; inactive = no such curve, though single readings can be large; an effect the other way counts as inactive or inconclusive.

Experiments:
[1] = biological target: Cellular tumor antigen p53 (Homo sapiens) (UniProt P04637); assay: Primary qHTS for small molecule compounds that upregulate eGFP-tagged delta133p53alpha (in N-terminal) cells. (AID 2060322); conditions: NCI-H358 eGFP-delta133p53alpha fluorescence, 24 h; activation: stronger effect = higher value;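 also: cells pre-induced with doxycycline then dosed without doxycycline; nearly all actives have a fitted effect of over 75% in size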
Summary of the method: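 NCI-H358 cells pre-induced 24 h with 10 ng/ml doxycycline for eGFP-delta133p53alpha, plated dox-free and exposed 24 h at 37C to titrated compounds. Fixed, Hoechst-stained; gated GFP peak intensity by laser scanning cytometry, normalized to DMSO (0%) and 57.5 uM 5-azacytidine (100%).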

[2] = biological target: Aldehyde dehydrogenase, mitochondrial (Homo sapiens) (UniProt P05091); assay: qHTS for Inhibitors of the Aldehyde Dehydrogenase Family (ALDH2) Primary screen (AID 2061308); conditions: ALDH2 enzyme inhibition qHTS, 1536-well; series mostly up to 56 µM; also: nearly all actives have a fitted effect of over 55% in size
[3] = biological target: Retinaldehyde dehydrogenase 3 (Homo sapiens) (UniProt P47895); assay: qHTS for Inhibitors of the Aldehyde Dehydrogenase Family (ALDH1A3) Validation screen (AID 2061312); conditions: ALDH1A3 enzyme inhibition qHTS validation, fluorescence; series mostly up to 84.7 µM; also: nearly all actives have a fitted effect of over 45% in size
[4] = biological target: Retinaldehyde dehydrogenase 3 (Homo sapiens) (UniProt P47895); assay: qHTS for Inhibitors of the Aldehyde Dehydrogenase Family (ALDH1A3) Primary screen (AID 2061315); conditions: ALDH inhibition qHTS; series mostly up to 56 µM
[5] = BET inhibitor-based combinations targeting novel dependencies in MECOM-rearranged (r) AML: SET-2 cell line (AID 2202231); conditions: SET-2 AML cells viability, CellTiter-Glo luminescence, 48 h; viability: stronger effect = lower value, concentration not given here; also: nearly all actives have a fitted effect of over 35% in size; also: potency is read from the fitted curve at half-maximal effect
Summary of the method: (§1)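 Readout: CellTiter-Glo luminescence. Exposure: 48 h, 11 concentrations, 500 cells/well. Metric: AUC and within-line Z-AUC after DMSO/empty-well normalization.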

[6] = BET inhibitor-based combinations targeting novel dependencies in MECOM-rearranged (r) AML: OCI-AML3 cell line (AID 2202232); conditions: CellTiter-Glo luminescence, 48 h; Potency: OCI-AML3 viability; series mostly up to 46 µM; also: nearly all actives have a fitted effect of over 35% in size; also: potency is read from the fitted curve at half-maximal effect
Summary of the method: as §1

[7] = BET inhibitor-based combinations targeting novel dependencies in MECOM-rearranged (r) AML: MV-4-11 cell line (AID 2202233); conditions: MV-4-11 AML viability, CellTiter-Glo luminescence, 48 h; series mostly up to 46 µM; also: nearly all actives have a fitted effect of over 45% in size; also: potency is read from the fitted curve at half-maximal effect
Summary of the method: (§2)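 Seeding density was 500 cells/well, and drug exposure lasted 48 hr under standard culture conditions. Read-out used CellTiter-Glo reagent with a 15 min room-temperature incubation before luminescence measurement; AUC and Z-AUC summarize the normalized responses.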

[8] = BET inhibitor-based combinations targeting novel dependencies in MECOM-rearranged (r) AML: UCSD-AML1 cell line (AID 2202235); conditions: UCSD-AML1 AML cells viability, CellTiter-Glo, 48 h; series mostly up to 46 µM; also: nearly all actives have a fitted effect of over 40% in size; also: potency is read from the fitted curve at half-maximal effect
Summary of the method: as §2

[9] = BET inhibitor-based combinations targeting novel dependencies in MECOM-rearranged (r) AML: HNT-34 cell line (AID 2202234); conditions: HNT-34 AML viability, CellTiter-Glo luminescence, 48 h; series mostly up to 46 µM; also: nearly all actives have a fitted effect of over 35% in size; also: potency is read from the fitted curve at half-maximal effect
Summary of the method: as §2

[10] = BET inhibitor-based combinations targeting novel dependencies in MECOM-rearranged (r) AML: AML-191 cell line (AID 2202236; also: nearly all actives have a fitted effect of over 35% in size; also: potency is read from the fitted curve at half-maximal effect); conditions: AML-191 viability, CellTiter-Glo luminescence, 48 h; series mostly up to 46 µM
Summary of the method: as §1

[11] = BET inhibitor-based combinations targeting novel dependencies in MECOM-rearranged (r) AML: AML-194 cell line (AID 2202237; also: nearly all actives have a fitted effect of over 40% in size; also: potency is read from the fitted curve at half-maximal effect); conditions: AML-194 (MECOM-r AML) viability, CellTiter-Glo, 48 h; series mostly up to 46 µM
Summary of the method: as §1

Cellular tumor antigen p53 (Homo sapiens), sequence (P04637 whole entry, looked up): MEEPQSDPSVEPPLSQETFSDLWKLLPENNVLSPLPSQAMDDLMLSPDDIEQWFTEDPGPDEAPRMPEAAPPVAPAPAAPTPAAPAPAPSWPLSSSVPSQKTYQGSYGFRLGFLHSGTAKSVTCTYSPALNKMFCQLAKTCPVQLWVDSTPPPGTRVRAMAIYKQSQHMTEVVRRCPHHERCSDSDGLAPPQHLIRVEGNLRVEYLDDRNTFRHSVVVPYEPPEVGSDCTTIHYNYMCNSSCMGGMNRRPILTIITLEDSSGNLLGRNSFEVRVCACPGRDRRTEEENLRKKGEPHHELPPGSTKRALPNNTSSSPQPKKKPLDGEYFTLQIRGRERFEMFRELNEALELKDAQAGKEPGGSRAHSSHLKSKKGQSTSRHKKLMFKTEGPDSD

| Structure (SMILES) | activation [1] | Potency [2] | Potency [3] | Potency [4] | viability [5] | Potency [6] | Potency [7] | Potency [8] | Potency [9] | Potency [10] | Potency [11] | Potency [5] |
| --- | --- | --- | --- | --- | --- | --- | --- | --- | --- | --- | --- | --- |
| CCCCNc1ncc(-c2ccc(CN3CCOCC3)cn2)c(NC2CCC(O)CC2)n1 (stereo unspecified) | -4.77% | inactive | inactive | inactive | 114% | 1.15 µM (active) | 0.144 µM (active) | 8.11 µM (active) | – | – | – | – |
| CN1CCC(COc2cnc(-c3cccc(Cn4nc(-c5cccc(C#N)c5)ccc4=O)c3)nc2)CC1 | -3.12% and 9.55% | inactive | inactive | inactive | 115% | – | 5.9 µM (active) | inactive | inactive | inactive | – | – |
| Cc1nnc(C(C)C)n1C1CC2CCC(C1)N2CC[C@H](NC(=O)C1CCC(F)(F)CC1)c1ccccc1 (stereo partly specified) | -6.68% | inactive | inactive | inactive | 113% | inactive | – | inactive | inactive | inactive | inactive | – |
| CC(C)CNc1ccnc(NCc2csc(-c3ccccc3)n2)n1 | 18.4% and 19.6% | inactive | inactive | inactive | – | 8.33 µM (active) | – | 5.25 µM (active) | 5.9 µM (active) | 16.6 µM (active) | 16.6 µM (active) | 11.8 µM (active) |
| COc1nc(C)cnc1NS(=O)(=O)c1cccnc1-c1ccc(-c2nnco2)cc1 | 13.1% and 3.34% | inactive | inactive | inactive | 115% | – | inactive | inactive | inactive | inactive | inactive | – |
| O=C(Nc1ncc(-c2cc(C(F)F)nn2-c2c(Cl)cccc2Cl)s1)C1CC1 | 7.16% | inactive | inactive | inactive | – | 0.833 µM (active) | – | 0.833 µM (active) | 0.742 µM (active) | – | 0.742 µM (active) | 1.05 µM (active) |
